In ChEMBL document CHEMBL3433997, “St. Jude Leishmania screening dataset” (2016) one finds inhibition data, which are given here for 40 molecules.

Molecules are shown by their SMILES.

As usually defined, the inhibition is the relative decrease from the control value, in per cent.

For the assay, the target named is Glucose transporter (Leishmania mexicana) (UniProt O61059). As to the kind of experiment: ST_JUDE_LEISH: Cytotoxicity at 2uM final concentration against transgenic Leishmania Mexicana promastigotes LmGT2 that are glucose transport deficient and complemented with the L. Mexicana glucose transporter 2. Activity is measured by DNA content using SYBR green in vitro. The format is functional.
For `SC(=Nc1ccc2c(c1)OCCO2)NN=Cc1ccccn1`, the inhibition came to 8.54%.

As to `O=C(Nc1ccc(F)cc1)c1ccc(C(=O)NC2CCN(CC3CCCCC3)CC2)cc1`, the inhibition was 11.7%.

As to `CN(C)CCN(C)Cc1ccc(-c2ccc3c(Nc4ccc(Oc5ccccn5)cc4)ccnc3c2)o1`, the inhibition is -2.18%.

In the case of `CC1=C(C(=O)Nc2ccccc2)C(c2ccc([N+](=O)[O-])cc2)n2ncc(C(=O)Nc3ccccc3)c2N1` (stereo not given), the inhibition was 5.18%.

As for `O=C(/C=C/c1ccc(Cl)c(Cl)c1)NCCC(CN1CCC(c2c[nH]c3ccccc23)CC1)c1ccccc1` (stereo not given), the inhibition stood at 0.88%.

For the molecule `COc1cc(NC(=O)/C=C/c2ccccc2OC(F)(F)F)cc(OCCN2CCC(O)(c3ccccc3)CC2)c1`, the inhibition is 5.81%.

On to `c1ccc(-c2ccc(-c3csc(Nc4ccncc4)n3)cc2)cc1`, for which the inhibition amounted to 1.13%.

Regarding `CCc1ccccc1N1CCN(CCCC(=O)c2ccc(NC(=O)c3ccc(Cl)cc3)cc2)CC1`, the inhibition turned out to be 4.09%.

For the molecule `O=C(NCc1ccc(Cl)c(Cl)c1)c1cccc(C2CCCN(Cc3ccc4[nH]cnc4c3)C2)c1` (stereo not given), the inhibition is -0.63%.

`Clc1ccc(Cl)c2[nH]c(CNCCCNc3nc4ccccc4[nH]3)cc12`: the inhibition is 1.29%.

As for `COc1ccc(C(=O)CCC(=O)N(Cc2ccc(-c3ccc(CNCCc4ccc(S(C)(=O)=O)cc4)cn3)cc2)Cc2ccc3c(c2)OCO3)cc1F`, the inhibition was -0.58%.

Turning to `Cc1nc(C(=O)N2CCCC[C@H]2CNC(=O)c2ccc(-c3ccc(N4CCCC4=O)cc3C)cc2)c(-c2ccc(F)cc2)s1`, the inhibition was 4.58%.

Consider `CC(C)N1CCC(Oc2ccc(CN3CCN(C(c4ccccc4)c4ccc(Cl)cc4)CC3)cc2)CC1` (stereo not given), for which the inhibition was found to be 2.61%.

Consider `CC(=O)Nc1ccc(C(=O)Nc2cccc(-c3cccc(-c4nc5cc(F)ccc5[nH]4)c3)c2)cn1`, for which the inhibition is 3.74%.

On to `COc1cccc2c(NN=Cc3cccc(Cl)c3)cc(C)nc12`, for which the inhibition was found to be 1.05%.

In the case of `NC1CCN(c2nc(NCCCc3ccc(O)cc3)nc(NCc3ccccc3-c3ccc(C(F)(F)F)cc3)n2)CC1`, the inhibition amounted to 3.83%.

On to `Clc1ccc(OCCC2CCN(CCCCCCN3CCCCC3)CC2)cc1Cl`, for which the inhibition was determined as 17%.

With `CCCc1c(C(=O)Nc2ccc3c(c2)CCN(C2CCC2)CC3)cnn1-c1ccc(Cl)cc1`, the inhibition came to 2.6%.

On to `Cc1sc(CNCCCNc2cc(=O)c3ccccc3[nH]2)cc1Br`, for which the inhibition came to 0.93%.

On to `COc1cccc(C23NC(=Nc4nc5ccccc5[nH]4)NC2(c2cccc(OC)c2)NC(=Nc2nc4ccccc4[nH]2)N3)c1` (stereo not given), for which the inhibition was found to be 3.29%.

Turning to `CCCc1cc(=O)[nH]c(-n2nc(C)cc2NC(=O)C(CC)c2ccccc2)n1` (stereo not given), the inhibition was found to be 4.69%.

`Cc1ccccc1C1CCN(C2CCC(NC(=O)/C=C/c3cc(F)cc(F)c3)CC2)CC1` (stereo not given): the inhibition was -1.77%.

As for `COc1c(C2CCN(CCCCNC(=O)c3ccc(C)c(-c4ccc(C(F)(F)F)cc4)c3)CC2)ccc2c1CCCC2`, the inhibition is -0.09%.

In the case of `CCOc1cc(Cc2cnc(N)nc2N)cc(OCC)c1OCCCCC(=O)OC`, the inhibition came out at 0.19%.

Consider `COc1ccc(CNCc2cccc(-c3csc(-c4nc5ccccc5[nH]4)c3)c2)cc1`, for which the inhibition was 2.49%.

As for `Cc1c(C(=O)NCc2ccncc2)sc2nc(-c3cccc([N+](=O)[O-])c3)cn12`, the inhibition is -3.15%.

Regarding `CC(C)C[C@H](NC(=O)c1ccc(OCCN2CCOCC2)cc1)C(=O)N[C@H](/C=N/N(C)C(=O)c1ccccc1)CCc1ccccc1`, the inhibition stood at 2.75%.

Turning to `O=C(/C=C/c1ccc(Cl)c(Cl)c1)NC1CCC(CN2CCC(c3nc4cccnc4[nH]3)CC2)CC1` (stereo not given), the inhibition was -2.89%.

In the case of `CCOc1ccc(-c2nc(NC(=O)CS(=O)(=O)c3ccccc3)sc2C)cc1`, the inhibition is 1.8%.

For `CC(C)NCc1ccc(-c2ccc(NC(=O)c3ccc(Cl)cc3)cc2)cc1`, the inhibition was found to be 16.1%.

`OCCC1CCN(Cc2ccc(-c3ccc(-c4nc5ccccc5[nH]4)cc3)cc2)CC1`: the inhibition is 5.76%.

As to `C#CCOc1ccc(N2C(N)=NC(N)=NC2(C)C)cc1`, the inhibition is -0.42%.

`COc1ccc(CNc2ccnc(-n3cnc4cc(C)c(C)cc43)n2)cc1Cl`: the inhibition was 2.53%.

For `Cc1cccc2c(C(=O)NC3CCN(Cc4ccccc4)CC3)cc(-c3cccnc3)nc12`, the inhibition was -0.31%.

Regarding `COc1cc2c(cc1C(F)(F)F)N(C(=O)Nc1cc(F)cc(-c3cncnc3)c1)CC2`, the inhibition turned out to be 0.07%.

As to `CNCCNCc1ccc(-c2ccc(-c3nc4cccc(C)c4[nH]3)s2)cc1`, the inhibition was found to be 3.92%.

`O=C(Nc1ccc(-c2ccc(CN3CCNCC3)cc2)cc1)c1cccc(Cl)c1`: the inhibition worked out at 104%.

In the case of `O=C(CCc1c[nH]cn1)Nc1ccc(-c2ccc(-c3nc4ccccc4[nH]3)cc2)cc1`, the inhibition is 15.2%.

Regarding `COc1cc2nccc(Nc3ccc(NC(=O)c4ccc(C)cc4)c(O)c3)c2cc1OC`, the inhibition came out at 2.92%.

For the molecule `Cc1cccc2nc(-c3ccc(-c4ccc(CN5CCC(N)C5)cc4)s3)[nH]c12` (stereo not given), the inhibition is -2.11%.
